Key:
Test in all cases: thermal shift delta Tm vs DMSO control; higher = stronger stabilization (binding)
Details in all cases: 12.5 µM; protein concentration 2 µM
LOC_OS01G01410-cb001 = system: LOC_OS01G01410-cb001
Summary of the method: (§1)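 Heating from 25°C to 95°C at 0.05°C/s, fluorescence was recorded for 19.5 μl wells of 2 μM E. coli-expressed, purified rice kinase domain in 100 mM potassium phosphate pH 7.5, 150 mM NaCl, 10% glycerol and 5 × SYPRO Orange with compound in DMSO. Boltzmann fits gave melting temperatures for this differential scanning fluorimetry assay. The shift reported is the mean of three replicates against the DMSO-only protein.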

LOC_OS01G02750-cb003 = system: LOC_OS01G02750-cb003
Summary of the method: as §1

LOC_OS01G10900-cb004 = system: LOC_OS01G10900-cb004
Summary of the method: as §1

LOC_OS01G13800-cb001 = system: LOC_OS01G13800-cb001
Summary of the method: as §1

LOC_OS01G14860-cb001 = system: LOC_OS01G14860-cb001
Summary of the method: as §1

LOC_OS01G21960-cb002 = system: LOC_OS01G21960-cb002
Summary of the method: as §1

LOC_OS01G39600-cb002 = system: LOC_OS01G39600-cb002
Summary of the method: as §1

LOC_OS01G48390-cb002 = system: LOC_OS01G48390-cb002
Summary of the method: as §1

LOC_OS01G51400-cb002 = system: LOC_OS01G51400-cb002
Summary of the method: as §1

LOC_OS01G52050-cb004 = system: T1, LOC_OS01G52050-cb004
T1 sequence (whole entry): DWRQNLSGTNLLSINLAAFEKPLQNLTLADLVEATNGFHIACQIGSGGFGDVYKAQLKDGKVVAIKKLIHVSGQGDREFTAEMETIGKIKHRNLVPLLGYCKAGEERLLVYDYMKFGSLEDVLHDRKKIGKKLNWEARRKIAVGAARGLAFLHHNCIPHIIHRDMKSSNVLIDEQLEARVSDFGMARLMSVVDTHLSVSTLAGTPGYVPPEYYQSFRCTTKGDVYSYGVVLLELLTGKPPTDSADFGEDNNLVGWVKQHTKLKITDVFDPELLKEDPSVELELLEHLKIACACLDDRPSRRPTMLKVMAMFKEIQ
Summary of the method: as §1

LOC_OS01G57100-cb003 = system: LOC_OS01G57100-cb003
Summary of the method: as §1

LOC_OS01G60330-cb001 = system: LOC_OS01G60330-cb001
Summary of the method: as §1

LOC_OS01G60700-cb002 = system: LOC_OS01G60700-cb002
Summary of the method: as §1

LOC_OS01G63280-cb003 = system: LOC_OS01G63280-cb003
Summary of the method: as §1

LOC_OS01G67340-cb003 = system: LOC_OS01G67340-cb003
Summary of the method: as §1

LOC_OS01G70970-cb002 = system: LOC_OS01G70970-cb002
Summary of the method: as §1

LOC_OS02G07810-cb001 = system: LOC_OS02G07810-cb001
Summary of the method: as §1

LOC_OS02G08530-cb003 = system: LOC_OS02G08530-cb003
Summary of the method: as §1

LOC_OS02G14120-cb001 = system: LOC_OS02G14120-cb001
Summary of the method: as §1

LOC_OS02G17970-cb001 = system: LOC_OS02G17970-cb001
Summary of the method: as §1
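Further: purified Escherichia coli-expressed rice kinase domain construct.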

Compound	thermal shift delta Tm (LOC_OS01G01410-cb001) [°C]	thermal shift delta Tm (LOC_OS01G02750-cb003) [°C]	thermal shift delta Tm (LOC_OS01G10900-cb004) [°C]	thermal shift delta Tm (LOC_OS01G13800-cb001) [°C]	thermal shift delta Tm (LOC_OS01G14860-cb001) [°C]	thermal shift delta Tm (LOC_OS01G21960-cb002) [°C]	thermal shift delta Tm (LOC_OS01G39600-cb002) [°C]	thermal shift delta Tm (LOC_OS01G48390-cb002) [°C]	thermal shift delta Tm (LOC_OS01G51400-cb002) [°C]	thermal shift delta Tm (LOC_OS01G52050-cb004) [°C]	thermal shift delta Tm (LOC_OS01G57100-cb003) [°C]	thermal shift delta Tm (LOC_OS01G60330-cb001) [°C]	thermal shift delta Tm (LOC_OS01G60700-cb002) [°C]	thermal shift delta Tm (LOC_OS01G63280-cb003) [°C]	thermal shift delta Tm (LOC_OS01G67340-cb003) [°C]	thermal shift delta Tm (LOC_OS01G70970-cb002) [°C]	thermal shift delta Tm (LOC_OS02G07810-cb001) [°C]	thermal shift delta Tm (LOC_OS02G08530-cb003) [°C]	thermal shift delta Tm (LOC_OS02G14120-cb001) [°C]	thermal shift delta Tm (LOC_OS02G17970-cb001) [°C]
COc1ccc(COc2cc3oc(=O)c4cc(C(C)O)ccc4c3cc2OC)cc1 (stereo not given) [Palomid 529 (P529)]	0.67	0.16	1.07	0.03	0.14	0.64	-0.21	0.4	0	0.04	2.39	1.07	1.23	0.19	0.25	0.51	0.98	1.87	1.04	0.5
O=C1c2c(O)cc(O)cc2OC(c2ccc(O)c(O)c2)C1O (stereo not given) [Taxifolin (Dihydroquercetin)]	0.87	0.83	0.4	0.01	0.34	0.61	0.19	0.17	0.11	0.49	1.27	0.28	0.38	0.25	0.07	0.29	0.09	0.73	0.32	0.67
CN1CCN(C2CCN(C(=O)Nc3cc(Oc4ccc(NC(=O)C5(C(=O)Nc6ccc(F)cc6)CC5)c(F)c4)ccn3)CC2)CC1 [Golvatinib (E7050)]	-0.03	1.21	0.95	0.07	0.62	0.11	0.93	2.98	0.51	0.09	0.49	0.6	1.6	0.78	0.24	0.6	0.4	0.79	0.6	2.14
COc1cc2ncnc(Nc3ccc(F)c(Cl)c3)c2cc1OCCCN1CCOCC1 [Gefitinib (ZD1839)]	1.27	0.13	3.7	0.4	0.18	-0.07	1.46	2.87	0.02	0.77	0.37	0.16	1.04	0.4	-0.59	0.28	0.77	0.6	4.78	0.15
Nc1cc(C(F)(F)F)c(-c2cc(N3CCOCC3)nc(N3CCOCC3)n2)cn1 [Buparlisib (BKM120, NVP-BKM120)]	0.58	0.22	0.31	0.04	0.19	0.6	0.55	0.7	0.92	0.06	2.16	0.57	1.2	0.16	0.47	0.27	1.48	0.84	0.46	0.37
CNCc1ccc(-c2cc(-c3nc(-c4ccc(S(=O)(=O)C(C)C)cc4)cnc3N)on2)cc1	1.4	1.1	3	0.25	4.67	1.88	1.85	0.69	0.46	1.41	1.41	0.91	1.58	0.5	0.06	0.3	2.33	1.56	2.23	1.43
NC1(c2ccc(-c3nc4ccn5c(=O)[nH]nc5c4cc3-c3ccccc3)cc2)CCC1	0.94	-0.51	0.16	0.23	0.18	-0.02	0.19	0.18	-0.13	0.16	-0.32	1.3	1.21	-0.33	-0.9	0.31	0.4	0.46	-0.05	1.42
CNC(=O)c1cc(Oc2ccc(NC(=O)Nc3ccc(Cl)c(C(F)(F)F)c3)cc2)ccn1 [Sorafenib]	1.65	3.61	1.53	1.59	4.41	2.7	1.52	2.74	0.71	5.22	3.62	3.63	0.58	9.12	1.48	1.77	1.92	1.8	2.47	2.3
Cc1cc(Nc2cc(N3CCN(C)CC3)nc(/C=C/c3ccccc3)n2)n[nH]1 [ENMD-2076 L-(+)-Tartaric acid]	2.38	2.56	1.86	-0.25	4.33	2.63	1.94	3.3	0.81	4.1	1.16	8.71	1.16	0.86	1.45	3.09	0.04	2.96	7.86	0.95
CCN(CC)CCNC(=O)c1c(C)[nH]c(/C=C2\C(=O)Nc3ccc(-c4csc(-c5ccccc5)n4)cc32)c1C [Amcasertib (BBI503)]	3.77	0.02	5.39	-0.01	1.64	1.66	4.12	-0.28	0.02	-0.1	0.34	0.8	-0.11	0.21	0.03	0.3	-0.19	3.7	4.69	-0.15
O=C(O)c1ccc(-c2c[nH]c3ncc(-c4ccccc4)cc23)cc1C1CCCC1	5.06	4.25	0.46	-0.9	5.49	1.3	14.5	-1.42	-0.58	10.5	1.09	-0.77	-3.79	2.57	4.86	6.62	0.4	4.81	10.7	-1.49
O=C(c1ccc(F)c(F)c1Nc1ccc(I)cc1F)N1CC(O)([C@@H]2CCCCN2)C1 [Cobimetinib (GDC-0973, RG7420)]	0.62	1.67	0.3	0.01	0.39	0.36	-0.03	0.12	0.29	0.44	2.49	0.82	1.16	0.52	0.36	0.54	0.48	1.02	1.18	0.97

From the supplement of paper PMC9694430
